Source: PubChem
PLC-gamma1 inh = blocks human PLC-gamma1 enzyme activity. P19174. purified PLC-gamma1, fluorogenic substrate, fluorescence. inhibition, % at 12.2 µM. actives 0.84% (n = 370,000). AID 720700; in the data active means inhibition above about 9.5%
PLC-beta3 inh = inhibitors of human phospholipase C beta3; Q01970; inhibition, % at 12.2 µM; actives 0.18% (n = 370,000); Purified PLC-beta3, fluorogenic substrate, fluorescence; AID 720704; in the data active means inhibition above about 11%
ADAM10 inh = inhibits human ADAM10; recombinant ADAM10, EDANS/DABCYL FRET peptide cleavage, 3 h; inhibition, % at 7 µM; actives 0.62% (n = 370,000);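 active means inhibition above a per-campaign cutoff equal to the mean of compounds falling between control-based bounds plus 3 SD, cut at about 20% in these data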
Target sequence (O14672 214-748 limits assumed): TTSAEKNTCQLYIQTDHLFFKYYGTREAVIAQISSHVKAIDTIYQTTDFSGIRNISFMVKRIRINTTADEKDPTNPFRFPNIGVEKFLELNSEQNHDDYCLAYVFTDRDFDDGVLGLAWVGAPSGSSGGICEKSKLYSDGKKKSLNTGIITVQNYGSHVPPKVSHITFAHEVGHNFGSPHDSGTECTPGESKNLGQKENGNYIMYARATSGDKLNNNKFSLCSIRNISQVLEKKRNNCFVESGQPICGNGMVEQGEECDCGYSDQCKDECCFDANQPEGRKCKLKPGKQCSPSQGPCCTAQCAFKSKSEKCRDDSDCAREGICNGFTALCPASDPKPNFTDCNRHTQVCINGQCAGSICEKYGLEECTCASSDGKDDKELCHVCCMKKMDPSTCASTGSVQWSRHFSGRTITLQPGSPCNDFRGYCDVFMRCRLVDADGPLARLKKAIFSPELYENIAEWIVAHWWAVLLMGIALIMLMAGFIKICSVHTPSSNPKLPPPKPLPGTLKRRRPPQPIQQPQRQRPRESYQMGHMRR
KLK7 zymogen act = activates the human kallikrein-7 zymogen. P49862. purified proKLK7, EDANS-DABCYL substrate fluorescence; 100% is mature enzyme control, 0% vehicle. activation, % at 7 µM. actives 0.9% (n = 370,000). AID 652039;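 active means activation above the mean of all tested compounds plus 3 SD, computed per campaign excluding outliers beyond control limits, cut at about 13% in these data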
sPLA2-III inh = Inhibits HGIII-sPLA2 liposome hydrolysis, primary screen; QFRET BODIPY PC-A2 liposome hydrolysis, fluorescence; inhibition, % at 12.2 µM; actives 0.56% (n = 370,000);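 active means inhibition above mean plus 3 SD of compounds lying within the high and low control bounds, cut at about 19% in these data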
ADAM17 inh = inhibits human ADAM17. recombinant ADAM17, EDANS/DABCYL FRET peptide cleavage. inhibition, % at 6.95 µM. actives 0.83% (n = 370,000). AID 720648;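 active means inhibition above the mean of compounds lying between control limits plus 3 SD, set per campaign, cut at about 8.5% in these data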
ADAM10 confirm = confirmation of inhibitors of human ADAM10; inhibition, % at 6.95 µM; shares compounds with ADAM10 inh; actives 1% (n = 2,100); ADAM10 QFRET peptide cleavage, EDANS fluorescence;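 active means inhibition above about 20% chosen separately for each screening run, limit read from the data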
ADAM17 ctr = inhibits human ADAM17 in ADAM10 exosite counter-screen; actives 0.5% (n = 2,100); ADAM17 QFRET peptide cleavage, EDANS fluorescence; shares compounds with ADAM10 inh; inhibition, % at 6.95 µM;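 active means mean triplicate inhibition above the solvent-only control wells' mean plus 3 SD, cut at about 12% in these data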
ADAM10 ctr = ADAM10 inhibition, counter-screen for ADAM17 exosite hits. shares compounds with ADAM17 inh. recombinant ADAM10, EDANS/DABCYL FRET peptide cleavage, 3 h. inhibition, % at 6.95 µM. actives 47% (n = 2,900). AID 743256;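 active means mean inhibition over the triplicate runs exceeds the activity threshold set in the earlier primary screen, cut at about 20% in these data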
ADAM17 confirm = confirmation of inhibitors of human ADAM17. shares compounds with ADAM17 inh. recombinant ADAM17, EDANS/DABCYL QFRET peptide cleavage. inhibition, % at 6.95 µM. actives 65% (n = 2,900);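 active means mean inhibition across replicates above the hit cutoff set in the primary screen, cut at about 8.5% in these data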
Hits are given with their value; - = inactive; . = no result given. The list is not random: actives were taken first. Their share in the collection is about 3.4%.

SMILES	PLC-gamma1 inh	PLC-beta3 inh	ADAM10 inh	KLK7 zymogen act	sPLA2-III inh	ADAM17 inh	ADAM10 confirm	ADAM17 ctr	ADAM10 ctr	ADAM17 confirm
Cc1ccc(-c2[nH]c3ccccc3c2SCCNC(=O)c2ccc(S(=O)(=O)N3CCOCC3)cc2)cc1	-	-	24	-	-	11	-	-	27	16
CC(=O)NCCNc1nc2cc(-c3ccc(C)cc3)sc2c(=O)n1C	-	-	-	-	-	-	.	.	.	.
CCCN(C(=O)CSc1nnc(-c2ccncc2)n1CCC)c1c(N)n(Cc2ccccc2)c(=O)[nH]c1=O	-	-	-	-	-	-	.	.	.	.
COc1cccc(C(NC(C)=O)c2nc(-c3ccc4ccccc4c3)cs2)c1 (stereo unspecified)	-	-	-	-	-	12	.	.	-	11
COc1ccccc1CCn1c(N)c(C#N)c2nc3ccccc3nc21	-	-	-	-	-	-	.	.	.	.
COc1ccc2cc(C3CC(c4ccco4)=NN3S(C)(=O)=O)c(Cl)nc2c1 (stereo unspecified)	-	-	-	-	-	-	.	.	.	.
Cc1ccc(-c2ocnc2C(=O)N2CCOCC2)cc1	-	-	-	-	-	-	.	.	.	.
Cc1ccc(NS(=O)(=O)c2ccc(C)c(NC(=O)c3ccc(S(=O)(=O)N4CCCCCC4)cc3)c2)c(C)c1	-	-	23	-	-	8.8	-	-	46	24
O=c1[nH]c(CSc2nc3ccccc3s2)nc2ccccc12	-	-	-	-	-	-	.	.	.	.
C=C(C)COc1ccc(-c2[nH]ncc2-c2ccccc2OC)c(O)c1	-	-	29	-	-	18	-	-	37	19
CC(C)C[C@H](NC(=O)c1nc[nH]c1C(=O)NCc1ccc(CNC(=O)OC(C)(C)C)cc1)C(=O)OC(C)(C)C	-	-	24.4	-	-	16.3	-	-	52.5	24.7
CC(C)c1ccc(S(=O)(=O)Nc2ccc(SC(F)F)cc2)cc1	-	-	41.0	-	-	19.4	-	-	25.5	15.3
Cc1cccc(C)c1NC(=O)CNc1ccccc1	-	-	-	-	-	11	.	.	-	-
COc1ccc(CNS(=O)(=O)c2ccccc2Br)c(OC)c1	-	-	-	-	-	-	.	.	.	.
CCc1ccc(NSc2ccccc2[N+](=O)[O-])cc1	-	-	20.3	-	-	-	-	-	.	.
CCCCC[C@H](C)N1C[C@@H](COCc2ccccc2)Oc2cc(N3CC[C@H](O)C3)ccc2S1(=O)=O	-	-	21	-	-	13	-	-	30	21
O=C(CSc1nnc(SCc2cccc3ccccc23)s1)Nc1ccc(S(=O)(=O)Nc2nccs2)cc1	-	-	35.1	-	-	10.8	-	-	25.7	11.4
CCN(c1ccc(OCC(=O)OCC(=O)c2c(N)n(C)c(=O)n(C)c2=O)cc1)S(=O)(=O)c1ccccc1	-	-	-	-	-	-	.	.	.	.
COC(=O)[C@]12C[C@H](CC(=O)NCc3cccc(C(F)(F)F)c3)C(=O)N(CCc3ccc(OC)c(OC)c3)C1=C[C@H](C1CCCC1)O[C@@H]2C	-	-	28	-	-	9.0	-	-	27	12
COc1ccc([N+](=O)[O-])cc1NCc1cccnc1	-	-	-	-	-	-	.	.	.	.
Cc1c(C(=O)NCCC2=CCCCC2)oc2ccc(S(=O)(=O)N3CCC4(CC3)OCCO4)cc12	-	-	22	-	-	8.9	-	-	-	10
C[C@@H]1CN([C@H](C)CO)C(=O)c2cc(NC(=O)Nc3ccc(C(F)(F)F)cc3)ccc2O[C@H]1CN(C)S(=O)(=O)c1ccccc1	-	-	28.3	-	-	11.0	-	-	28.0	15.7
Cc1cc(C(=O)COC(=O)c2ccc(O)cc2)c(C)n1CC1COc2ccccc2O1 (stereo unspecified)	-	-	26.0	-	-	19.7	-	-	-	-
Cc1[nH]c2ccccc2c1/C=N/NC(=O)c1cccc([N+](=O)[O-])c1	-	-	-	-	-	-	.	.	.	.
COc1ccc(CCNC(=O)COc2ccc(S(=O)(=O)NC3CCCCC3)cc2Cl)cc1	-	-	23	-	-	-	-	-	.	.
SMILES	PLC-gamma1 inh	PLC-beta3 inh	ADAM10 inh	KLK7 zymogen act	sPLA2-III inh	ADAM17 inh	ADAM10 confirm	ADAM17 ctr	ADAM10 ctr	ADAM17 confirm
CCn1cc([N+](=O)[O-])c(C(=O)N2N=C(c3ccc4ccccc4c3)CC2c2ccccc2O)n1 (stereo unspecified)	-	-	24	-	-	9.1	-	-	33	18
Cc1cccc(/C=N/NC(=O)Cc2ccc(Cl)cc2)c1O	-	-	-	-	-	-	.	.	.	.
O=S(=O)(Nc1ccc(Br)cc1)c1cccc(NS(=O)(=O)c2cccs2)c1	-	-	-	-	-	-	.	.	.	.
CC(=O)Nc1cccc(CNCc2cccc(NC(C)=O)c2)c1	-	-	-	-	-	-	.	.	.	.
Cc1cccc(-n2c(SCC(=O)NCc3ccc4c(c3)OCO4)nc3ccccc3c2=O)c1	-	-	-	-	-	-	.	.	.	.
COC(=O)[C@]12C[C@H](CC(=O)NCc3cccc(C(F)(F)F)c3)C(=O)N(Cc3ccco3)C1=C[C@H](C(C)(C)C)O[C@@H]2C	-	-	22	-	-	10.0	-	-	42	21
N#CC/C(N)=N/NC(=O)CCCNc1ncc(C(F)(F)F)cc1Cl	-	-	-	-	-	-	.	.	.	.
COc1nc(Nc2ccc(O)cc2)nc(OC(C(F)(F)F)C(F)(F)F)n1	-	-	-	-	-	-	.	.	.	.
Cc1ccc(NC(=O)CN(Cc2ccco2)Cc2ccccc2O)cc1C	-	-	28.0	-	-	13.8	-	-	30.4	14.2
